FBW7 act – activators of human E3 ligase FBW7; AID 1259310; actives 0.13% (n = 650,000); AlphaScreen FBW7–phospho-cyclin E peptide binding, activator screen; normalized activity (activation), % at 26.1 µM; Q969H0; in the data active means normalized activity above about 1.9%;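 further: purified mutant Fbw7 with reduced substrate affinity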
GPR151 activ – activators of human GPR151; Q8TDV0; PathHunter beta-arrestin GPR151 cells, luminescence; activation, % at 11.2 µM; actives 1% (n = 650,000); in the data active means activation above about 4.9%;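 further: 0% = median of compound wells and 100% = cells with positive control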
Target sequence (Q8TDV0 whole entry, looked up): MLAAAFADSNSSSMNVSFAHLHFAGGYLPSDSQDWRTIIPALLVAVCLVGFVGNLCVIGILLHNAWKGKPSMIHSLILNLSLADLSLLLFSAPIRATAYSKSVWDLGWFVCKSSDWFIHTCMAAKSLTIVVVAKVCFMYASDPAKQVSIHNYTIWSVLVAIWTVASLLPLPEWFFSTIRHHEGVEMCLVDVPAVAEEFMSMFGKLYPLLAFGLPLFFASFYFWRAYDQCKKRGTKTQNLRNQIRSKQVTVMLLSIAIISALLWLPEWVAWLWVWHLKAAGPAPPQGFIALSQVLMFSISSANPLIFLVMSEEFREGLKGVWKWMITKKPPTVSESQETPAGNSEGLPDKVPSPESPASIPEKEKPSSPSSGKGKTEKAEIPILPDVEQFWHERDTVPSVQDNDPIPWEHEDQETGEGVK
MITF inh – inhibitors of human MITF; AlphaScreen MITF homodimerization, bead proximity signal; inhibition, % at 2.6 µM; actives 0.91% (n = 650,000); AID 1259374; in the data active means inhibition above about 50%;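 further: 0% = vehicle wells with protein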
TEAD-YAP inh – TEAD-YAP interaction inhibition; AID 1259422; HEK-TIYL cells, TEAD-Gal4/YAP UAS-luciferase luminescence; inhibition, % at 9.12 µM; actives 1.4% (n = 640,000); in the data active means inhibition above about 32%;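 further: 0% = median of test compound wells and 100% = reference inhibitor wells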
* hit, by the source's call. An excerpt weighted towards active compounds, which were near 3.5% of everything screened.

SMILES	FBW7 act	GPR151 activ	MITF inh	TEAD-YAP inh
O=C1N=C(N2CCOCC2)S/C1=C/C=C/c1ccccc1	0	-1	26	45*
Cn1nc(-c2ccc([N+](=O)[O-])cc2)nc2c(=O)n(C)c(=O)nc1-2	0	-8	7	55*
COc1ccc(NC(=O)C2(C)CC3c4ccccc4C2c2ccccc23)cc1 (centres undefined)	1.9*	1	8	0
CC(C)C(=O)Nc1ccc(NC(=O)C(C)C)nc1	0	2	5	11
Cc1ccccc1C(=O)On1c(-c2ccccc2F)nc2ccccc2c1=O	0	1	11	11
CCCS(=O)(=O)N1CCN(Cc2ccc(OC)cc2)CC1	0	2	47	-6
COc1cc(C(=O)Oc2ccccc2N)cc(OC)c1OC	0	4	5	3
O=C(/C=C/c1ccc(F)cc1)NCCN1CCOCC1	0	1	22	-3
COc1cc(CN2CCCCCC2)cc(OC)c1	0	0	-2	-2
O=C(Nc1ccc(-c2ccc([N+](=O)[O-])cc2)cc1)C1CC1	0	2	-5	-47
Cc1cc(C)c(C=Nc2ccccc2C(N)=O)c(C)c1	0	1	-3	10
COc1ccc(CN2C[C@@H]3C[C@@H](c4cc5ccccc5o4)N4CCC[C@@]34C2=O)cc1	0	0	-7	77*
CN(C)CCNc1ccc([N+](=O)[O-])cc1[N+](=O)[O-]	0	3	-5	-2
CC(C)(C)c1ccc(-c2ccc(OCCN3CCCC3=O)nc2)cc1	0	1	7	52*
O=C(NC1CC1)c1ccc2nc(-c3csc4ccccc34)sc2c1	0	-12	-2	-29
O=C(c1ccc(Cl)cc1)N(Cc1ccc(Br)cc1)N1C(=O)CCCC1=O	0	-1	12	13
O=C(N/N=C/c1cc(Cl)cc(Br)c1O)c1ccccc1O	0	1	27	57*
Cc1ccc(C(=O)Nc2ccc(O)cc2C(=O)O)cc1[N+](=O)[O-]	-1	-6	80*	13
Cc1ccc(-c2ccc3nnc(SCC(=O)NC4CCCCC4)n3n2)cc1	0	2	18	-5
COc1ccc(S(=O)(=O)N2CCN(c3cc(-n4cccn4)ncn3)CC2)cc1C	0	3	-15	33*
O=C1ON=C(c2ccc(Cl)cc2)/C1=C\c1ccc2c(c1)OCO2	0	0	77*	2
COC(=O)c1sc(NC(=O)c2c(-c3ccccc3Cl)noc2C)c(C(=O)OC)c1C	0	0	-2	5
COc1ccc(-c2nc(NCCc3ccc(O)cc3)c3[nH]cnc3n2)cc1	0	1	2	59*
O=C(NC1CCCCCCC1)c1cccc(N2CCCC2=O)c1	0	0	-8	46*
Cc1cc(C(F)(F)F)c(C#N)c(SCc2nnc(-c3ccccc3)o2)n1	0	-2	0	41*
SMILES	FBW7 act	GPR151 activ	MITF inh	TEAD-YAP inh
Oc1ccc(Br)cc1CN1CCN(Cc2c[nH]c3ccccc23)CC1	0	-1	58*	1
CC(C)C1CCC(Nc2ncc(-c3ccc(CO)cc3)n3ccnc23)CC1 (centres undefined)	0	2	-5	-45
COc1ccc(S(=O)(=O)Nc2ccc3c(c2)CCCN3C(C)=O)c(OC)c1	0	1	12	7
CN1CCN(Cc2c(O)ccc3c(=O)c(Oc4ccc(-c5ccccc5)cc4)c(C(F)(F)F)oc23)CC1	0	-1	13	-3
COc1ccc(-n2ncc3c(Nc4ccccc4SC)ncnc32)cc1	0	1	-2	55*
Cc1nc(SC2CC(=O)N(c3ccccc3)C2=O)c(C#N)c(C)c1C (centres undefined)	1	1	12	57*
Cc1ccc(/C=N/NC(=O)CNc2ccccc2C)cc1	0	-1	-15	44*
Cc1cccc(NC(=O)N2CCC(c3nnc(C4CC4)s3)CC2)c1	3.1*	0	9	-1
COc1cc(Br)cc(/C=N/NC(=O)c2ccccc2)c1O	0	-1	9	71*
CC(C)OC(=O)C1C(C)CC2(C)CC1C(=O)O2 (centres undefined)	0	0	-3	1
Cn1ccc(C(=O)Nc2nc3c(s2)CCCC3)n1	1	-10	26	46*
COc1ccccc1CN1CCN(S(=O)(=O)c2ccccc2[N+](=O)[O-])CC1	0	0	48	-4
OC(COc1ccccc1)CN1C2=NCCCN2c2ccccc21 (centres undefined)	2.1*	1	11	-4
Cc1cc(C(=O)N/N=C2\CCCC(=O)C2)c2ccccc2n1	0	0	-7	40*
O=C(c1ccc(OCc2ccccc2)cc1)N1CCCC1	0	-9	14	84*
COc1cc(/C=N/NC(=O)c2ccco2)ccc1OCc1ccc([N+](=O)[O-])cc1	1	-1	31	-71
CCc1cc(-c2n[nH]c(C)c2-c2nc3ccccc3s2)c(O)cc1OC	0	0	7	35*
CCOc1cccc2sc(=NC(=O)c3ccccc3S(C)(=O)=O)n(C)c12	0	-1	-1	-28
O=C(CCc1ccccc1)Nc1ccc(Cc2ccncc2)cc1	0	2	0	40*
O=c1c2ccccc2ncn1-c1ccc([N+](=O)[O-])cc1[N+](=O)[O-]	0	-1	13	49*
CCOc1ccc(Nc2nc(Nc3ccc(OCC)cc3)nc(Sc3nc4ccccc4[nH]3)n2)cc1	0	2	-10	11
Cc1ccc(C(NC(=O)C(C)C)c2ccc3cccnc3c2O)cc1 (centres undefined)	-1	0	21	86*
CN1C(=O)C(C)(C)c2cc(S(=O)(=O)NCc3ccc(C(=O)N4CCCC4)cc3)ccc21	0	3	7	-7
CC[C@H](C)[C@H](NC(N)=O)C(=O)Nc1ccc(F)c([N+](=O)[O-])c1	0	1	4	9
O=C(Nc1cc(Cl)cc(Cl)c1)c1ccccn1	0	0	0	-7
SMILES	FBW7 act	GPR151 activ	MITF inh	TEAD-YAP inh
COCCCNc1oc(-c2ccco2)nc1S(=O)(=O)c1ccccc1	0	0	10	-1
CC1=C(C(=O)OC2CCCC2C)C(c2ccccc2Cl)NC(=O)N1 (centres undefined)	0	1	2	2
CC1CCN(C(=O)c2ccc3nc(N4C(=O)CCC4=O)sc3c2)CC1	1.9*	0	17	-10
CC(C)C(=O)NC(=S)c1c(N)n(Cc2ccccc2)c(=O)[nH]c1=O	0	0	6	6
CC(C)(CO)Cn1c(=O)[nH]c2ncc(-c3ccc(C(=O)N4CCOCC4)cc3)nc21	0	-1	-10	-2
CCCNc1nc(Nc2ccncc2)nc2c1ncn2-c1ccccc1	0	-2	14	43*
COc1ccc(C(NC(=O)C(C)C)c2ccc3cccnc3c2O)cc1 (centres undefined)	-2	-1	51*	75*

Source: PubChem (The Scripps Research Institute Molecular Screening Center)
